Screens: PubChem BioAssay, National Center for Advancing Translational Sciences (NCATS)
This is one part of a sample in which hits are shown more often than they occur.
12-LOX inh – blocks human arachidonate 12S-lipoxygenase. Potency, µM (doses to about 108 µM), without a hit: at the highest dose activity change, negative = inhibition, usual class: inhibitors. AID 1671190. hit rate 1.1% among 580,000. purified 12hLO, xylenol orange hydroperoxide absorbance; further: on the % scale 0 is the no-effect control and ±100 the full control effect
Target sequence (P18054 whole entry, looked up): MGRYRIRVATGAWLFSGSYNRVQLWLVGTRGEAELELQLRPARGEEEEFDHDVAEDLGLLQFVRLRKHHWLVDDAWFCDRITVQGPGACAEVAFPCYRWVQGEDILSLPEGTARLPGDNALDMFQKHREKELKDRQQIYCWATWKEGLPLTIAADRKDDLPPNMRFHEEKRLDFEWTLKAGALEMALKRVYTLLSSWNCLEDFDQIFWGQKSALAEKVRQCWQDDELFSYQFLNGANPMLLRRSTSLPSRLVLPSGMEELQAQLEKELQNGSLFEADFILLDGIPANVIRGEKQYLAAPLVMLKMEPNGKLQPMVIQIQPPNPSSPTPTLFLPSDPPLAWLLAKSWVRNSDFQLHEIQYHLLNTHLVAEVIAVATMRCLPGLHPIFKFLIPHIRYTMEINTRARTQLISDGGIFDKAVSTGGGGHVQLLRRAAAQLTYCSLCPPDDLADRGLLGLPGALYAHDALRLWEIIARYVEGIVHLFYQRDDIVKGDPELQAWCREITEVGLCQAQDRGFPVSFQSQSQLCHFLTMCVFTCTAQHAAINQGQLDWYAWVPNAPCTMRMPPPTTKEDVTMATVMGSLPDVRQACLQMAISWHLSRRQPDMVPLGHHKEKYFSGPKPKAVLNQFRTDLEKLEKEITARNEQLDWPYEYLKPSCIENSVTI
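Purified human 12hLO (150 nM final) in 25 mM Hepes, 0.01% Triton X-100, pH 7.0 was preincubated 15 min at room temperature with compound. Then 40 uM arachidonic acid was added, 30 min. Hydroperoxide was read by Fe-XO absorbance ratio 573/405 nm.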
G9a inh – inhibitors of human histone lysine methyltransferase G9a. Q96KQ7. G9a H3K9 monomethylation, AlphaScreen, 2 h. Potency, µM (highest dose often 102 µM), for inactives: at the top dose activity, negative = inhibition, actives largely listed as inhibitors. hit rate 8.8% among 350,000. AID 504332; further: on the % scale 0 is the no-effect control and ±100 the full control effect; nearly all actives have a fitted effect of over 75% in size
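Enzyme 20 nM + cpd, 15 min RT; add b-H3K9 pep 500 nM / SAM 20 uM; 2 h RT; anti-H3K9me1 Ab 0.5 ug/mL + SA donor / anti-rabbit acceptor beads 20 ug/mL each, 10 min; AlphaScreen read.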
Sfp PPTase inh – blocks B. subtilis Sfp PPTase activity. Q9F4F7. Biochemical Sfp PPTase activity, qHTS. Potency, µM, without a hit: largest response in the series, negative = inhibition, most hits filed as inhibitors. hit rate 3.5% among 310,000;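 further: the enzyme is Sfp with the accession as filed and its product quenches rhodamine fluorescence; 0% = enzyme reaction without inhibitor and -100% = no enzyme wells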
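Reaction rates are the 30-min fluorescence difference (ex 525, em 598 nm) in wells containing 15 nM Sfp, 5 uM rhodamine-CoA and 12.5 uM BHQ-2-YbbR at pH 7.6 with 10 mM MgCl2.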
VDR inh – vitamin D3 receptor (human) inhibition | Potency, µM, without a hit: max response, negative = inhibition, usual class: inhibitors | hit rate 0.93% among 400,000 | VDR-SRC2-3 peptide fluorescence polarization, 2 h | P11473; further: on the % scale 0 is the no-effect control and ±100 the full control effect
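Measured by FP: displacement of SRC2-3 coactivator peptide from VDR by library compounds, following a two-hour ambient incubation.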
Glioma ERSR ind – induces the endoplasmic reticulum stress response in human glioma cells | U87-MG GRP78 promoter luciferase reporter, 16 h | Potency, µM, inactives show at the top dose activation, usual class: activators | hit rate 0.02% among 420,000; further: series mostly up to about 76 µM; % of control where 0% means no effect; nearly all actives have a fitted effect of over 35% in size
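Stably transfected U87-MG human glioma cells carrying a GRP78-based luminescent sensor were seeded at 1000 cells/well, pin-dosed with compounds and incubated 16 h. Luciferase reagent was then added, and end-point luminescence was read after 10 min at room temperature.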
The depositor's hits bear a star; ! = a repeat was not active; [ ] = dose if it differs, or a comment. The call rests on the fitted dose curve; in most records, active means well fitted curve in the direction sought with a large enough effect; inconclusive means small, poorly fitted or top-dose-only effect, or another doubt; inactive means no such curve, though single readings can be large; an effect the other way counts as inactive or inconclusive. Potency means the concentration at half of the fitted maximal effect.

Screening CCOC(=O)c1cc2cccc(C(C)C)c2[nH]1 returned 12-LOX inh -2.3%.
CC(C)CSC1=NSC2=NC(=O)/C(=C\c3cccs3)C(=N)N12 was read as 12-LOX inh -14.2%, G9a inh 44.7µM*, Sfp PPTase inh 22.7%, VDR inh -15.6% and Glioma ERSR ind -2.5%.
Screening O=C(COC(=O)c1ccccn1)Nc1ccccc1Cl returned 12-LOX inh inconclusive, G9a inh 10µM*, Sfp PPTase inh inconclusive, VDR inh -5.1% and Glioma ERSR ind -1.6%.
For O=C(/C(=N/N=C/c1ccc(O)c(O)c1)c1ccccc1)c1ccccc1 the results were 12-LOX inh 39.8µM*, G9a inh 31.6µM*, Sfp PPTase inh 5.0%, VDR inh -15.4% and Glioma ERSR ind -4.5%.
`CC12CCC(C[N+](C)(C)C1)C2(C)C` (stereo unspecified) gave 12-LOX inh inconclusive, G9a inh inconclusive, Sfp PPTase inh -6.1%, VDR inh -0.8% and Glioma ERSR ind -0.1%.
For CCOc1ccc(N2C(=O)CCS2(=O)=O)cc1S(=O)(=O)NCc1ccco1 the results were 12-LOX inh -3.2%.
CC1(C)CC(=O)C2=C(C1)OC(N)=C(C#N)C2c1ccco1 (stereo unspecified) was read as 12-LOX inh -27.9%.
Screening CC1CCCN(S(=O)(=O)N(C)Cc2ccc3c(c2)OCCO3)C1 (stereo unspecified) returned 12-LOX inh 10.3%.
`CCn1cnnc1SCC(=O)Nc1sc2c(c1C#N)CCC(C)C2` (stereo unspecified) gave 12-LOX inh 70.3%.
`C/C=C/Cn1c(SCc2cccc(C)c2)nc2c1c(=O)[nH]c(=O)n2C` gave 12-LOX inh -10.4%.
Screening O=C(C[C@@H]1CCNC[C@@H]1Cc1cc(COc2ccccc2)on1)NCc1ccccc1 returned 12-LOX inh 20.4%[176 µM].
Cc1cc(=O)[nH]c(/N=C(\N)Nc2ccc3c(c2)OCCO3)n1 was read as 12-LOX inh inconclusive, G9a inh 22.4µM*, Sfp PPTase inh -16.0%, VDR inh 0.2% and Glioma ERSR ind -4.3%.
For COc1cccc(Cn2c(=O)c(CCc3ccccc3)nc3cnc(N4CCOCC4)nc32)c1 the results were 12-LOX inh 0.0%, G9a inh -9.6%[0.501 µM], Sfp PPTase inh 23.5%, VDR inh -4.4% and Glioma ERSR ind 5.0%.
Screening CCC1(CC)CN(C(=O)C2CCC(=O)N(Cc3ccccn3)C2)CCO1 (stereo unspecified) returned 12-LOX inh 36.0%.
`C/C(=N\Nc1nccnc1Cl)c1ccc(Br)cc1` gave 12-LOX inh -20.4%, G9a inh 4.0%, Sfp PPTase inh 8.2%, VDR inh -1.2% and Glioma ERSR ind 2.2%.
Screening c1ccc(CSc2ncccn2)cc1 returned 12-LOX inh 7.6%, G9a inh 25.1µM*, Sfp PPTase inh -17.7%, VDR inh -3.6% and Glioma ERSR ind 1.2%.
CC(=O)C1=C(C)NC(SCC(=O)c2ccc(F)cc2)=C(C#N)C1c1ccco1 (stereo unspecified) was read as 12-LOX inh -20.3%, G9a inh inconclusive, Sfp PPTase inh inconclusive, VDR inh 32.5% and Glioma ERSR ind -0.5%.
Screening C=C(C)CNC(=S)N/N=C1\CCCCc2ccccc21 returned 12-LOX inh 35.5µM*, G9a inh inconclusive, Sfp PPTase inh 2.3%, VDR inh -11.9% and Glioma ERSR ind -2.9%.
For O=C(CCc1ncc(-c2ccccc2Cl)o1)Nc1ccc(F)cc1 the results were 12-LOX inh -33.2%.
COc1ccccc1C(=O)NC(=S)Nc1ccc(Cc2ccncc2)cc1 was read as 12-LOX inh inconclusive, G9a inh 31.6µM*, Sfp PPTase inh inconclusive, VDR inh -23.9% and Glioma ERSR ind -5.1%.
`COC(=O)c1ccc2[nH]c([C@H](C)O)c([C@H](C)O)c2c1` gave 12-LOX inh -1.8%, G9a inh 44.7µM*, Sfp PPTase inh 9.1%, VDR inh -9.9% and Glioma ERSR ind 3.7%.
`CCc1ccc[n+](-c2[nH]c(=O)sc2/C=N/N=C(\N)[O-])c1` gave 12-LOX inh 53.4%, G9a inh 17.0%, Sfp PPTase inh inconclusive, VDR inh 9.5% and Glioma ERSR ind -3.4%.
CCN1CCN(C(=S)c2ccc(Br)cc2)CC1 was read as 12-LOX inh -17.2%, G9a inh 10.5%[0.501 µM], Sfp PPTase inh 14.1µM*, VDR inh inconclusive and Glioma ERSR ind -3.5%.
`O=C(NCc1n[nH]c(=S)n1-c1ccc(F)cc1)c1ccc(S(=O)(=O)N2CCCC2)cc1` gave 12-LOX inh inconclusive, G9a inh inconclusive, Sfp PPTase inh -28.0%, VDR inh -10.4% and Glioma ERSR ind -3.0%.
Screening CCc1cc(C(=O)Nc2cc(S(=O)(=O)N3CCOCC3)ccc2N2CCN(CC)CC2)sc1C returned 12-LOX inh 6.2%, VDR inh -6.1% and Glioma ERSR ind -2.9%.
O=c1[nH]c(=O)n(Cc2ccccc2)c2c1CN(Cc1ccccc1Cl)CN2 was read as 12-LOX inh -46.2%.
CC1(c2ccccc2Cl)NC(=O)N(CC(=O)Nc2ccc(N3CCCCC3)cc2)C1=O (stereo unspecified) was read as 12-LOX inh 5.0%, G9a inh 14.1µM*, VDR inh -8.5% and Glioma ERSR ind -1.6%.
Screening COc1cc(CN2CC(=O)N(c3ccccc3Cl)C2=S)cc(OC)c1OC returned 12-LOX inh 13.8%, G9a inh -10.7%, Sfp PPTase inh -2.1%, VDR inh 3.7% and Glioma ERSR ind -9.8%.
O=C(NC1CCCCCC1)C(=S)NC1CCCCC1 was read as 12-LOX inh -9.4%, G9a inh 35.5µM*, Sfp PPTase inh 20µM*, VDR inh -9.8% and Glioma ERSR ind -0.3%.
COC(=O)c1scc(-c2ccc(C)cc2)c1S(=O)(=O)N1CCN(c2ccc(OC)cc2)CC1 was read as 12-LOX inh inconclusive, G9a inh 11.2µM*, VDR inh 14.9% and Glioma ERSR ind -2.2%.
Screening Clc1ccc(-c2nnc(-c3ccccc3Cl)o2)cc1 returned 12-LOX inh -0.6%, G9a inh 184.9%, Sfp PPTase inh 70.8µM*, VDR inh -12.5% and Glioma ERSR ind 4.3%.
CN1C(=O)CC(=O)N(C)c2cc(S(=O)(=O)N(C)Cc3ccccc3)ccc21 was read as 12-LOX inh inconclusive, G9a inh inconclusive, Sfp PPTase inh 89.1µM*, VDR inh inconclusive and Glioma ERSR ind -6.9%.
O=C(c1ccc(F)cc1)N1CC[C@H](c2nc3ccc(F)cc3[nH]2)C1 was read as 12-LOX inh -3.2%[176 µM].
`Cc1ccc2[nH]c(=O)c(CN(Cc3ccco3)Cc3nnnn3Cc3ccco3)cc2c1` gave VDR inh -10.3% and Glioma ERSR ind -3.1%.
Screening Cc1c2cnn(CC(=O)NCc3ccc(F)cc3)c(=O)c2c(C)n1Cc1ccccc1F returned 12-LOX inh -25.7%, G9a inh -1.2%[59 µM], VDR inh 15.8% and Glioma ERSR ind -3.2%.
